Several values for one entry are separate records, joined by “and”; a condition that tells them apart may be missing. Identical values can stand only once. Some structures have more than one record in an assay (separate samples or runs), and their calls can disagree. Activity calls are given as the source filed them. The calls were made as follows: active = hit-call score of the fitted dose curve at least 0.9, where 1 is the maximum; inactive = score below 0.9.
Legend:
[1] = molecular target: Nuclear respiratory factor 1 (Homo sapiens) (UniProt Q16656); test: ATG_NRF1_CIS: Attagene CIS-FACTORIAL HepG2 Assay for human Nuclear Respiratory Factor 1 (NRF1) Orphan Gene (AID 2282987); settings: HepG2 NRF1 cis-element reporter, Attagene multiplex; actives raise or lower the signal
Chain of Nuclear respiratory factor 1 (Homo sapiens) (Q16656 whole entry, looked up): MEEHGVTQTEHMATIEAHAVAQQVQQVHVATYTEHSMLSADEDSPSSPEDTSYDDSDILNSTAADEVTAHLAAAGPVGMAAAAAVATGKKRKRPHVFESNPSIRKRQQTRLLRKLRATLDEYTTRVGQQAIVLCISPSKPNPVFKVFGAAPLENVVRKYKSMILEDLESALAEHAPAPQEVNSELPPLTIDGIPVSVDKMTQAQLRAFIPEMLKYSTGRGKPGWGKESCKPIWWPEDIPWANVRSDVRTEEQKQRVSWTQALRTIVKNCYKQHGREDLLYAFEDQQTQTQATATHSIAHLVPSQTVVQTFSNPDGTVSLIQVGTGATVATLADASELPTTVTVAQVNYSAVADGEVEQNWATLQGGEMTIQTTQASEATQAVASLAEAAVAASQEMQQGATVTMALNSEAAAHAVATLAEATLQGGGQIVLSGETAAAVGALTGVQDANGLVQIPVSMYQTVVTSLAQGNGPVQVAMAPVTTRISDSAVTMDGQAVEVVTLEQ
In short: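 Multiplexed cis-reporter assay, HepG2 cells, 24 h treatment. Total RNA → oligo(dT) RT → PCR with reporter-specific primers → 6-FAM primer extension → HpaI cut → CE. Bidirectional fit vs DMSO.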

[2] = ATG_NFI_CIS: Attagene CIS-FACTORIAL HepG2 Assay for human Nuclear Factor I (NFI) (AID 2282989); settings: HepG2 cis-regulatory reporter, NFI response element transcription; actives raise or lower the signal
In short: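 Endogenous TF activity in HepG2 cells transiently transfected with cis-element-driven multiplexed reporter units, read 24 h after dosing. Reporter mRNA quantified by RT-PCR, 6-FAM labelling, HpaI digestion and capillary electrophoresis; bidirectional fit versus DMSO.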

[3] = molecular target: Myc proto-oncogene protein (Homo sapiens) (UniProt P01106); test: ATG_Myc_CIS: Attagene CIS-FACTORIAL HepG2 Assay for human Myelocytomatosis (Myc) Proto-Oncogene Transcription Factor (AID 2282990); settings: HepG2, Attagene cis-reporter transcription factor activity; actives raise or lower the signal
Chain of Myc proto-oncogene protein (Homo sapiens) (P01106 whole entry, looked up, the tested form may be a part): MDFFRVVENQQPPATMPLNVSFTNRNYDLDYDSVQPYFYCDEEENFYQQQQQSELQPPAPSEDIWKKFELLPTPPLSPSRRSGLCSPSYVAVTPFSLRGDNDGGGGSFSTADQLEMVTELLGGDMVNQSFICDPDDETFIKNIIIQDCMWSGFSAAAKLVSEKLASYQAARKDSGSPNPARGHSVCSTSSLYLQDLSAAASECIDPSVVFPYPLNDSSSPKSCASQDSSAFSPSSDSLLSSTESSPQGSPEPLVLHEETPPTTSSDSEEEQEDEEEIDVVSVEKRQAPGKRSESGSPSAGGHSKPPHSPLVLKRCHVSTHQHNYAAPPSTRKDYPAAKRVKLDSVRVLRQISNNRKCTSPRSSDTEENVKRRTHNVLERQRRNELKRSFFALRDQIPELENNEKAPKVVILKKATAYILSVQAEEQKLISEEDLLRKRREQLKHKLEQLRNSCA
In short: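 Fluorescence intensity of reporter-specific cDNA fragments, separated by capillary electrophoresis, gives the signal. Transfected HepG2 cells carrying cis-promoter reporter constructs are incubated with compound for 24 h; DMSO serves as baseline.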

[4] = ATG_NF_kB_CIS: Attagene CIS-FACTORIAL HepG2 Assay for human Nuclear Factor Kappa B (NF-kB) (AID 2282991); settings: HepG2 Attagene cis-factorial NF-kB reporter mRNA; actives raise or lower the signal
In short: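 Transient MRTU transfection of human HepG2 liver cells → 24 h chemical exposure → total RNA, oligo(dT) RT → PCR, 6-FAM primer extension, HpaI digest 2 h 37 C → CE fragment analysis. Bidirectional fitting, DMSO negative control.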

[5] = ATG_NRF2_ARE_CIS: Attagene CIS-FACTORIAL HepG2 Assay for human Nuclear Factor Erythroid 2 Related Factor 2 (NFR2) response to Antioxidant Response Elements (ARE) (AID 2282992); settings: HepG2 Attagene ARE/NRF2 reporter, transcription factor activity; actives raise or lower the signal;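 as to AC50: reporter mRNA level measured by RT-PCR and capillary electrophoresis fluorescence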
In short: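 Endogenous transcription factor activity in human liver HepG2 cells is tracked via a cis-element-driven reporter within a multiplexed set. mRNA induction is read by RT-PCR and capillary electrophoresis after 24 h, with DMSO as baseline.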

[6] = ATG_Oct_MLP_CIS: Attagene CIS-FACTORIAL HepG2 Assay for human Octamer-Binding Transcription Factor (Oct) (AID 2282993); settings: HepG2 Attagene cis-factorial Oct reporter, mRNA; actives raise or lower the signal
In short: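 HepG2 cells transiently transfected with cis-element-driven reporter transcription units (endogenous TF activity); 24 h compound exposure. Reporter mRNA quantified by RT-PCR, 6-FAM labelling, HpaI digestion and capillary electrophoresis; bidirectional fit versus DMSO baseline.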

[7] = molecular target: Cellular tumor antigen p53 (Homo sapiens) (UniProt P04637); test: ATG_p53_CIS: Attagene CIS-FACTORIAL HepG2 Assay for human p53 Transcription Factor (AID 2282994); settings: HepG2 p53 cis-element reporter, Attagene mRNA; actives raise or lower the signal
Chain of Cellular tumor antigen p53 (Homo sapiens) (P04637 whole entry, looked up, the tested form may be a part): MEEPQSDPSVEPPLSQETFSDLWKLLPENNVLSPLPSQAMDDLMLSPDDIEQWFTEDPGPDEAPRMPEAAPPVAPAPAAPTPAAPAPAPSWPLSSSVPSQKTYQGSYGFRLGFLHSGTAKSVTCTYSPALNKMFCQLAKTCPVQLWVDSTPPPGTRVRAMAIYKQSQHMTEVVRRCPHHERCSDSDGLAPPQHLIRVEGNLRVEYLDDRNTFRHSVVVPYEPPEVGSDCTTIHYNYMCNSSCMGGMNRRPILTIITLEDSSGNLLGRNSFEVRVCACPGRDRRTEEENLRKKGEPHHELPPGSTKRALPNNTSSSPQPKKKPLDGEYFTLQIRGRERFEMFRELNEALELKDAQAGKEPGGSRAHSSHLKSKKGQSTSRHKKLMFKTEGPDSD
In short: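 Steps: transfect HepG2 with multiplexed cis reporter constructs; dose chemicals 24 h; extract RNA, reverse-transcribe, PCR-amplify reporter sequences; FAM-label, HpaI-digest, resolve fragments by CE. Activity fitted both directions relative to DMSO.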

[8] = BSK_3C_TissueFactor: BioMAP Diversity Plus: 3C Assay for Tissue Factor Biomarker Activity (AID 2282997); settings: BioMAP 3C HUVEC, tissue factor biomarker readout; actives raise or lower the signal
In short: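 HUVEC, 3C system, 24 h post-dose; Tissue Factor by ELISA; bidirectional fit vs DMSO baseline.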

[9] = BSK_3C_uPAR: BioMAP Diversity Plus: 3C Assay for Urokinase-type plasminogen activator receptor (uPAR) Biomarker Activity (AID 2282998); settings: BioMAP 3C HUVEC, uPAR biomarker ELISA; actives raise or lower the signal
In short: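 Primary human umbilical vein endothelial cells, 3C system; surface uPAR measured by ELISA 24 h after dosing. Cytotoxicity via SRB total protein in parallel cultures; bidirectional fit against DMSO.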

[10] = BSK_3C_VCAM1: BioMAP Diversity Plus: 3C Assay for Vascular cell adhesion molecule 1 (VCAM1) Biomarker Activity (AID 2282999); settings: BioMAP 3C HUVEC, VCAM1 ELISA, cytokine-stimulated; actives raise or lower the signal
In short: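 HUVEC primary cells, 24 h compound exposure; VCAM-1 by ELISA; gain/loss of signal fitted bidirectionally vs DMSO baseline.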

Measured: AC50

O=C1OC2(c3ccccc31)c1cc(Br)c(O)c(Br)c1Oc1c2cc(Br)c(O)c1Br
active: [6] 66.2 µM
inactive: [1] | [2] | [3] | [4] | [5] | [6]

CCCCOCCO
inactive: all assays above

CC1=C(/C=C/C(C)=C/C=C/C(C)=C/C(=O)O)C(C)(C)CCC1
inactive: [1] | [2] | [3] | [4] | [5] | [6] | [7] | [8] | [9]
active: [5] 35.7 µM | [6] 24.2 µM | [7] 20.6 µM | [10] 27.9 µM

CC(C)(C)c1cccc(C(C)(C)C)c1O
active: [2] 159 µM | [3] 152 µM | [5] 167 µM | [6] 166 µM | [7] 177 µM
inactive: [1] | [4] | [8] | [9] | [10]

Cc1ccc(S(=O)(=O)O)c(C)c1
not listed: [8] | [9] | [10]
inactive: all other assays above

CCc1ccc(CCOc2ccc(CC3SC(=O)NC3=O)cc2)nc1 (centres undefined)
active: [5] 25.6 µM
inactive: [1] | [2] | [3] | [4] | [5] | [6] | [7] | [8] | [9] | [10]

CC(C)(C)CC(C)(C)c1ccc(O)c(-n2nc3ccccc3n2)c1
active: [5] 36.4 µM | [6] 78.5 µM
inactive: all other assays above

Cc1cc(CCN2CCN(c3nsc4ccccc34)CC2)cc2c1NC(=O)CC2(C)C
active: [5] 4.32 µM | [6] 8.81 µM | [8] 26.9 µM | [9] 26.6 µM | [10] 33.2 µM
inactive: [1] | [2] | [3] | [4] | [7]

CC[C@H](c1ccc(O)cc1)[C@@H](CC)c1ccc(O)cc1
active: [5] 6.58 µM [middle of 4 runs] | [7] 17.5 µM | [8] 32.5 µM | [9] 21.7 µM | [10] 34.2 µM
inactive: [1] | [2] | [3] | [4] | [6] | [7]

CCCCCCCCCCCCCC[N+](C)(C)C
active: [5] 5 µM and 6.55 µM | [6] 11.1 µM | [8] 5.43 µM | [9] 1.25 µM | [10] 4.71 µM
inactive: [1] | [2] | [3] | [4] | [6] | [7]

C=C(C)C(=O)OCCC(F)(F)C(F)(F)C(F)(F)C(F)(F)C(F)(F)C(F)(F)F
inactive: all assays above

CC(C)(C)c1cc(C(C)(C)C)c(O)c(C(C)(C)C)c1
inactive: [1] | [2] | [3] | [7] | [8] | [9] | [10]
active: [2] 54.2 µM | [5] 49.6 µM and 57.1 µM | [6] 27.6 µM and 43.2 µM

CC(=O)NC1(c2cccc(F)c2)CCN(CC[C@@]2(c3ccc(Cl)c(Cl)c3)CN(c3ccccc3)C(=O)CO2)CC1
inactive: [8]
active: [1] 57.5 µM | [2] 41.7 µM | [3] 61.5 µM | [4] 55 µM | [5] 9.13 µM | [6] 37.3 µM | [7] 18.4 µM | [9] 20.4 µM | [10] 24.2 µM

CC(O)CO (centres undefined)
inactive: all assays above

NC(=O)N(O)[C@@H]1C=C[C@H](Oc2cccc(Oc3ccc(F)cc3)c2)C1
active: [5] 20.6 µM | [6] 33 µM
inactive: all other assays above

FC(F)(I)C(F)(F)C(F)(F)C(F)(F)C(F)(F)C(F)(F)I
active: [5] 11.1 µM
not listed: [8] | [9] | [10]
inactive: all other assays above

COc1ccc([N+](=O)[O-])cc1N
inactive: all assays above

CCCCC[C@H](O)CC(=O)CCc1ccc(O)c(OC)c1
active: [1] 152 µM | [5] 29.9 µM
inactive: [2] | [3] | [4] | [6] | [7]

From PubChem BioAssay (EPA / NIEHS)
